4MU fluor: compound fluoresces in the 4-MU spectral region. compound autofluorescence, 340/450 nm, 4-MU equivalents; stronger effect = higher value. max dye-equivalent concentration, M. hit rate 11% among 59,000; in the data active = max dye-equivalent concentration above about 10 nM; inconclusive = mostly about 1.1 nM to 9.6 nM
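Compounds in 100 mM Tris, pH 8.0, sat 15 min at room temperature before fluorescence was read at 340 nm excitation/450 nm emission; a per-plate six-point 4-MU standard curve converted signals to dye-equivalent concentration at each compound concentration.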
HADH2 inh: blocks human hydroxyacyl-CoA dehydrogenase type II. Q99714. recombinant HADH2, NADH fluorescence, beta-hydroxybutyryl-CoA. Potency, µM (titrated, usually from 57.1 µM), hits mostly inhibitors. hit rate 3.4% among 73,000. AID 886; also: nearly all actives have a fitted effect of over 60% in size
Target sequence (Q99714 whole entry, looked up, one chain of several): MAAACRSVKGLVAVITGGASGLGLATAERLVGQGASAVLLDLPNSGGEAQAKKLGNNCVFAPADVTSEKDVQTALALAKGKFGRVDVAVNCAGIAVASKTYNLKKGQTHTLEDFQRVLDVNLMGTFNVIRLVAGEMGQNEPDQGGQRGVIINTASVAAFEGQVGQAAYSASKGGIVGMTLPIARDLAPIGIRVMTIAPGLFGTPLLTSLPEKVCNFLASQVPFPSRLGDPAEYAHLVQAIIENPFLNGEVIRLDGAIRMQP
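E. coli-expressed His-tagged HADH2 tested at 20 nM in alkaline Tris buffer (pH 9.0); oxidation of 90 uM beta-hydroxybutyryl-CoA with 1 mM NAD+ tracked fluorimetrically for 4 min.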
A350 fluor: compound fluoresces in the Alexa 350 spectral region; Compound autofluorescence, 340/450 nm, Alexa 350 dye-equivalents; stronger effect = higher value; max dye-equivalent concentration, M; hit rate 11% among 59,000; AID 590; in the data active = max dye-equivalent concentration above about 10 nM; inconclusive = mostly about 1.1 nM to 9.6 nM
HSD17B inh: HSD17B dehydrogenase inhibition. Q99714. recombinant HSD17B10, NADH fluorescence kinetic. Potency, µM (series often up to 57.1 µM), actives largely listed as inhibitors. hit rate 7.6% among 75,000;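 also: the protocol describes HADH2 (HSD17B10) and not the HSD17B4 of the title; nearly all actives have a fitted effect of over 70% in size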
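Activity followed as NADH fluorescence increase (ex 360, em 450 nm) every 30 seconds for 4 min, using final 90 uM beta-hydroxybutyryl CoA and 1 mM NAD+. Recombinant His-tagged enzyme, 20 nM, pH 9.0 Tris buffer, 15 min compound preincubation.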
AID923: qHTS Assay for Allosteric/Competitive Inhibitors of Caspase-1: Spectroscopic Profiling in AFC Spectral Region; compound fluorescence, AFC spectral region (405/520 nm); hit rate 1.1% among 75,000; Potency, µM (highest dose often 57.5 µM), most hits filed as activators
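Baseline compound fluorescence (AFC region, 405 nm ex/520 nm em) taken from the intercept of kinetic reads with 50 nM caspase-1 and 5 uM Ac-WEHD-AFC; normalized to an on-plate AFC standard curve; compounds titrated up to 57 uM.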
CRE-bla Fsk: modulators of forskolin-stimulated CRE signaling in CHO cells; CHO CRE-bla reporter (cAMP response element driving beta-lactamase), forskolin EC10, beta-lactamase ratio; Potency, µM (titrated, usually from 38.2 µM), actives largely listed as activators; hit rate 2.5% among 71,000; active = well fitted activation curve with a large enough effect in the signal ratio, with a control signal flat, not every such curve was filed as active; inconclusive = small, poorly fitted or top-dose-only effect, or effect the other way, or a change in a side signal; the % refers to the signal ratio
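qHTS titration format; CRE-bla CHO reporter; stimulus EC10 NKH 477, a water-soluble forskolin. Read: CCF4 460/530 nm ratio. Potency expressed as AC50 for activators or inhibitors.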
Of the large screens only hits and unclear results are named; the others gave an inactive call; ! = repeats disagree. Compounds with a hit are over-represented: about 14% of the library has one in this group of screens. Unless noted, calls follow the shape of the dose curve; as a rule, active = well fitted curve in the direction sought with a large enough effect; inconclusive = small, poorly fitted or top-dose-only effect, or another doubt; inactive = no such curve, though single readings can be large; an effect the other way counts as inactive or inconclusive.

C#CCCCO/N=C1/C[C@@H](O)[C@@H](O)[C@@H]2[C@@H]3C(=O)N(Cc4ccccc4)C(=O)[C@H]3CC[C@H]12	none (no result: 4MU fluor, A350 fluor, CRE-bla Fsk)
NN(CC(=O)O)CC(=O)O	none
COc1ccc2nc3oc(C(=O)N4CCN(c5cccc(Cl)c5)CC4)cc3cc2c1	4MU fluor inconclusive, A350 fluor inconclusive, CRE-bla Fsk inconclusive
CC(=O)Nc1ccc(Nc2nc(C)nc3c2oc2ccccc23)cc1	4MU fluor 5.8e-07M, HADH2 inh 32µM, A350 fluor 8.8e-07M, HSD17B inh inconclusive, CRE-bla Fsk inconclusive
O=C(O)/C=C1\CCCc2ccccc2[C@H]1O	CRE-bla Fsk inconclusive (no result: 4MU fluor, A350 fluor)
C(=C/c1ccccc1)/CN1CCN(C(c2ccccc2)c2ccccc2)CC1	CRE-bla Fsk inconclusive
c1ccc(-c2oc3ncnc(NCCN4CCOCC4)c3c2-c2ccccc2)cc1	HADH2 inh inconclusive, HSD17B inh 32µM, CRE-bla Fsk inconclusive
CO[C@@H]1COC(=O)C/C=C\[C@H](C)COC(=O)[C@H](Cc2ccccc2)NC(=O)C/C=C\[C@H]1C	none (no result: 4MU fluor, A350 fluor, CRE-bla Fsk)
Cc1cc(C)nc(NS(=O)(=O)c2ccc(Br)cc2)n1	none
c1ccc(Cn2nnc3c(N4CCOCC4)ncnc32)cc1	CRE-bla Fsk 10µM (no result: 4MU fluor, A350 fluor)
O=C(Oc1ccc2c(=O)c(Cl)coc2c1)c1ccncc1	4MU fluor 4e-08M, A350 fluor 4.5e-08M, HSD17B inh 32µM
c1ccc(-c2oc3ncnc(NCCCn4ccnc4)c3c2-c2ccccc2)cc1	4MU fluor inconclusive, HADH2 inh 32µM, A350 fluor inconclusive, HSD17B inh 25µM, CRE-bla Fsk inconclusive
COc1ccc2c(c1OC)C(=O)N(c1cccc(C)c1)C2	CRE-bla Fsk inconclusive
Cc1cccc(CNc2ncnc3ccc(-c4ccccc4C#N)cc23)c1	HSD17B inh 25µM, CRE-bla Fsk inconclusive
C#CCCCO/N=C1/C[C@@H](O)[C@@H](O)[C@@H]2[C@H]3C(=O)N(c4ccc(F)cc4F)C(=O)[C@@H]3CC[C@@H]12	none (no result: 4MU fluor, A350 fluor, CRE-bla Fsk)
O=C(c1cnccn1)N1CCC2(CC1)CCN(c1ccccc1)CC2	none
COc1ccc2c(c1)Sc1ccccc1N2CCN(C)C	none
CCC(CC)C(=O)NCCNC(=O)C(CC)CC	CRE-bla Fsk 2µM
CCSc1ccc2nnc(-c3ccc(F)cc3)n2n1	4MU fluor inconclusive, A350 fluor inconclusive, HSD17B inh 31.6µM, CRE-bla Fsk inconclusive
Cn1c(CN2CCOCC2)nnc1SCC(=O)Nc1nccs1	4MU fluor 1.6e-08M, A350 fluor 1.8e-08M, CRE-bla Fsk inconclusive
Cc1ccc(CNC(=O)c2cn(C3CCCC3)c(=O)c3c2c2ccccc2n3C)o1	4MU fluor 5.4e-08M, A350 fluor 4.68e-08M, HSD17B inh 25.1µM, CRE-bla Fsk inconclusive
Cc1cnc(CNc2ncnc3ccc(-c4ccc(N(C)C)cc4)cc23)cn1	HADH2 inh inconclusive, HSD17B inh inconclusive, CRE-bla Fsk inconclusive
COCC(=O)Nc1nc2ccc(C)cc2s1	CRE-bla Fsk inconclusive
CC1=C(C(=O)OCc2ccccc2)C(C2CC2)NC(=O)N1CCCCCC(=O)O (configuration not stated)	none (no result: 4MU fluor, A350 fluor)
COCCNc1ncnc2ccc(-c3ccoc3)cc12	4MU fluor 6.1e-08M, HADH2 inh inconclusive, A350 fluor 6.2e-08M, HSD17B inh 32µM
C[C@]12CC[C@H]3c4ccc(O)cc4CC[C@@H]3[C@H]1CC[C@@H]2OC(=O)CCc1ccccc1	none
O=C(CC1(O)C(=O)N(C/C=C/c2ccccc2)c2ccccc21)c1ccccn1 (configuration not stated)	HSD17B inh 25µM, CRE-bla Fsk inconclusive
CN1CCN(C(=O)c2cc3c(n(-c4ccccc4)c2=O)CC(C)(C)CC3=O)CC1	4MU fluor 1.3e-08M, A350 fluor 1.1e-08M
CCCCCCOC(=O)C(C#N)c1nc2ccccc2nc1N1CCOCC1 (configuration not stated)	4MU fluor 3.8e-08M, A350 fluor 5.1e-08M
O=C(CCC(=O)N(c1cccc(F)c1)C(C(=O)NC1CCCC1)c1ccncc1)Nc1cccnc1 (configuration not stated)	none
COc1ccc(OC)c(NC2c3ccccc3C(=O)N2c2cccnc2)c1 (configuration not stated)	none (no result: 4MU fluor, A350 fluor)
COc1ccc2c(c1)-c1nc(NC(=O)c3cccs3)sc1CC2	HADH2 inh 16µM (no result: 4MU fluor, A350 fluor, CRE-bla Fsk)
CNC1C(O)[C@@H]2OC(O[C@@H]3C(O)C(O)C(N)C[C@H]3N)C(N)C[C@H]2O[C@H]1O[C@@H]1OC(CO)C(N)C(O)C1O (some centres not stated)	none (no result: 4MU fluor, HADH2 inh, A350 fluor, CRE-bla Fsk)
CCOc1ccc2nc(N3CCCC(C(=O)NCCCN4CCOCC4)C3)sc2c1 (configuration not stated)	HADH2 inh inconclusive (no result: 4MU fluor, A350 fluor)

High-throughput results from PubChem.
